The record followed here is PubChem BioAssay.

Unmarked numbers belong to inactive results. The rule behind the calls is not given here.

Pantothenate synthetase (Mycobacterium tuberculosis (strain ATCC 25618 / H37Rv)), sequence (P9WIL5 whole entry, looked up): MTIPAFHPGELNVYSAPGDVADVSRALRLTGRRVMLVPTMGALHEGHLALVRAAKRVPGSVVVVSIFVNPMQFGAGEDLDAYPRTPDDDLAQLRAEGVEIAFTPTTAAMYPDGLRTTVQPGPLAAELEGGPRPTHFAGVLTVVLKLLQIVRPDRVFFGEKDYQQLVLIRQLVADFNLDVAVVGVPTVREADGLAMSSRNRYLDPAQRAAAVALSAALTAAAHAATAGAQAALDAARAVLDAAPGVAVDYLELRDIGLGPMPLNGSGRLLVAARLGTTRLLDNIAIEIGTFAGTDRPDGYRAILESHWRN

This assay addresses Pantothenate synthetase (Mycobacterium tuberculosis (strain ATCC 25618 / H37Rv)) (UniProt P9WIL5). Put plainly: Recombinant Mtb pantothenate synthetase (PanC) inhibitors, coupled enzyme, confirmatory (AID 375).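 Note: 0% = full reaction with vehicle and 100% = no enzyme background.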 As to conditions: coupled enzyme assay; at 10 µM, stronger effect = higher value.
Turning to `CCOc1ccc(N2CC(C(=O)NCCc3ccc(OC)c(OC)c3)CC2=O)cc1` (stereo not given), the inhibition (in general, the share of the control response that was lost under treatment) was 0%.

On to `COc1ccccc1NC(=O)Cn1nnc(-c2ccccc2NC(=O)c2ccco2)n1`, for which the inhibition is 0%.

As to `C=COCCNC(=O)Nc1ccc(Cl)c(Cl)c1`, the inhibition is 0%.

As for `CCSC1(SCC)N=C(N)C2(C#N)C(c3ccccc3)NC(C)=C(C)C12C#N` (stereo not given), the inhibition is 0%.

For `CCN(CC)CCN1C(=O)C(O)=C(C(=O)c2cccs2)C1c1ccccn1` (stereo not given), the inhibition is 0%.

For the molecule `CCOC(=O)N1CCN(c2cc(=O)n(-c3ccccc3Cl)c(=O)[nH]2)CC1`, the inhibition is 0%.

On to `CC1(C)OC(=O)N(c2cccnc2)C1(C)O` (stereo not given), for which the inhibition is 3%.

As for `Cc1cccc(-n2ccnc2SCC(=O)Nc2cc(C)on2)c1`, the inhibition is 1%.

In the case of `N#CC1=C(N)N(c2ccc(Oc3ccccc3)cc2)C(=O)C1`, the inhibition was 2%.

Regarding `CC(C)(C)OC(=O)N1CC=C2C(C#N)=C(N)C(C#N)(C#N)[C@H](c3cccnc3)[C@H]2C1`, the inhibition was 5%.

For the molecule `COc1cc(C2C3=C(CC(C)(C)CC3=O)Nc3c2c(=O)[nH]c(=O)n3Cc2ccccc2)ccc1O` (stereo not given), the inhibition is 4%.

With `CN1CCN(Cc2nc3c(c(=O)n(C)c(=O)n3C)n2Cc2ccccc2Cl)CC1`, the inhibition is 0%.

Consider `Cc1occc1-c1nnc(SCC(=O)c2ccc(F)cc2)n1Cc1ccco1`, for which the inhibition is 3%.

In the case of `COc1ccc2c(-c3cccnc3)cc(=O)[nH]c2c1`, the inhibition was 6%.

Consider `O=C(Nc1ccc(Cl)c(Cl)c1)Nc1cc(C(=O)N2CCOCC2)ccc1N1CCCCC1`, for which the inhibition was 4%.

In the case of `c1ccc(C2(Cn3ccc4ccccc43)OCCO2)cc1`, the inhibition was 0%.

Regarding `CCOC(=O)CN(C(=O)c1ccccc1)c1ccccc1C`, the inhibition is 0%.

`COc1ccc(C2=NO[C@@H]3C(=O)N(c4ccc5c(c4)OCCO5)C(=O)[C@H]23)cc1OC`: the inhibition is 3%.

Consider `COc1ccc(-c2noc(CCC(=O)NCCCN3CCC(Cc4ccccc4)CC3)n2)cc1`, for which the inhibition was 0%.

On to `Cc1nn(-c2ccccc2)c2[nH]c(C(F)(F)F)cc(=O)c12`, for which the inhibition was 1%.

Regarding `Nc1cccc2c1C(=O)N(c1ccccc1)C2=O`, the inhibition is 0%.

With `CCOc1ccc(C2/C(=C(/O)c3ccc(OC)cc3)C(=O)C(=O)N2c2cc(C)on2)cc1OC` (stereo not given), the inhibition is 0%.

Consider `COCCN1C(=O)C(=O)/C(=C(/O)c2cccc(OC)c2)C1c1ccncc1` (stereo not given), for which the inhibition is 1%.

On to `CN(C)C(=O)N1CCCC(C(=O)NCc2ccccc2)C1` (stereo not given), for which the inhibition was 0%.

As for `Clc1ccc(Cl)c(-c2nn3c(COc4ccccc4)nnc3s2)c1`, the inhibition was 4%.

With `O=C(CCNC(=O)Cn1ccc2ccccc2c1=O)NCCN1CCN(c2ccccc2F)CC1`, the inhibition is 0%.

Turning to `CCOC(=O)c1ccc(NC(=O)CCc2nc(-c3cccc(C)c3)no2)cc1`, the inhibition was 2%.

Consider `COc1cccc(-c2nc(CS(=O)(=O)CC(=O)NCc3ccc(Cl)cc3)c(C)o2)c1`, for which the inhibition was 0%.

As to `Fc1ccccc1Cn1nnc2c(-n3ccnc3)ncnc21`, the inhibition was 0%.

Turning to `c1ccc2c(c1)CC(N1CCCCC1)c1ccccc1N2` (stereo not given), the inhibition was 0%.

Regarding `CCn1cc(C(=O)OCc2ccc(F)cc2)c(=O)c2ccc(C)nc21`, the inhibition is 5%.

As to `C/C(Cl)=C\Cn1c(Nc2ccc(C)cc2)nc2c1c(=O)n(C)c(=O)n2C`, the inhibition is 3%.

Consider `CCCCOCCCNC(=O)c1cccs1`, for which the inhibition is 0%.

Regarding `COc1ccc(S(=O)(=O)Nc2ccccc2OC)cc1C`, the inhibition was 2%.

Consider `CC(=O)N1CCc2cc(S(=O)(=O)CCC(=O)Nc3cccc(F)c3)ccc21`, for which the inhibition is 0%.

With `Cc1cc(C)n(CC(=O)NC2CCCCC2)n1`, the inhibition was 0%.

Regarding `COc1ccc(C(=O)N2CCCc3ccccc32)cc1`, the inhibition is 0%.

Consider `CCOC(=O)c1c(C)n(C)c2c(C)cc(O)c(OC(C)=O)c12`, for which the inhibition was 0%.

Take `CCN(CC)C(=O)CN(c1cc(Cl)ccc1OC)S(C)(=O)=O`: the inhibition is 0%.

For the molecule `CCN(CC)CCNC(=O)c1ccc(CS(=O)(=O)c2ccc(Br)cc2)o1`, the inhibition was 0%.
